# Laboratory results: PubChem BioAssay (NCI)
# This is part of a sample that, as a whole, favours compounds with a hit. Of some 79,000 tested, about 15% had one in any assay. A number with no mark means an inactive call. Calls of active or inactive are those of the source. Cut-off read from the data, not from the text of the source: active = growth inhibition above about 70%; inactive = the rest.
# Assay: NCI Yeast Anticancer Drug Screen. Data for the cln2 rad14 strain (AID 165);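 note: 0% = growth equal to vehicle treated cultures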
# Conditions: S. cerevisiae cln2 rad14 strain, at 50.0 µM, active compounds read high
# Summary of the method: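 The screen exposed genetically defined yeast (cln2 rad14) to test compounds and scored growth inhibition relative to vehicle-treated controls.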
row,SMILES,growth inhibition
1,CC/C=C/CC(=O)NCc1ccc(O)c(OC)c1,48.3%
2,c1ccc2cc(N3CCOCC3)ccc2c1,-19.9%
3,CCOC(=O)C(c1ccccc1)N(CCCN(CC)CC)c1ccccc1 (configuration not stated),-9.1%
4,CC(C(O)C(F)(F)F)[N+](C)(C)C (configuration not stated),-13.8%
5,Cc1ccc(NC(=O)CCCC(=O)C(C#N)c2ccccc2Cl)cc1C (configuration not stated),-22.5%
6,COc1ccc(/C(Cl)=C(\C=N/O)c2ccc(OC)c(OC)c2)cc1OC,2.05%
7,N/C(=N\OC(=O)Nc1ccc(CSc2ccc(Cl)cc2)o1)c1ccccn1,10.8%
8,CCOC(=O)C(C)N1CCCCCC1 (configuration not stated),-28.5%
9,CC1(C)C=C(C(Br)c2ccc(Cl)cc2)C(=O)c2ccccc21 (configuration not stated),94.7% (active)
10,Nc1cccc(OCC(O)CN2CCN(c3ccccc3)CC2)c1 (configuration not stated),-2.55%
11,CC(=O)C1CCC(C)(O)CC1=O (configuration not stated),-9.35%
12,COC(SC)(SC)c1cc(-c2c(Cl)cccc2Cl)no1,4.3%
13,CSc1nc(NC2OCC(OC(C)=O)C(OC(C)=O)C2OC(C)=O)c(N=C(C)C(C)=O)c(=O)[nH]1 (configuration not stated),4.95%
14,Cc1ccc(N=C(NN(C)C)C(c2ccccc2)c2ccccc2)cc1,-18.9%
15,CCN(CC)Cc1cc(Nc2c3ccc([N+](=O)[O-])cc3nc3ccc(OC)cc23)ccc1O,54.5%
16,O=C1C=CC(CCCCCn2ccc(=O)[nH]c2=O)C(=O)N1 (configuration not stated),13.8%
17,CC(C)(C)NC(=O)NC(C)(C)C,14.8%
